Experimental findings from PubChem BioAssay (Tox21) are described below.

A short description of assay [1]: qHTS assay for identifying genotoxic compounds that show differential cytotoxicity against isogenic chicken DT40 cell lines with known DNA damage response pathways - wild type cell line (AID 743012). Further: nearly all actives have a fitted effect of over 60% in size. Further: potency means the concentration at half of the fitted maximal effect. The method, boiled down:
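Using parental DT40 (300 cells/well), compounds delivered in DMSO incubate 40 h at 37 C/5% CO2. CellTiter-Glo reagent then stands 30 min at room temperature, and luminescence gives cell viability.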

A short description of assay [2]: qHTS assay for identifying genotoxic compounds that show differential cytotoxicity against isogenic chicken DT40 cell lines with known DNA damage response pathways - Rev3 mutant cell line (AID 743014). Further: nearly all actives have a fitted effect of over 55% in size. Further: potency means the concentration at half of the fitted maximal effect.
A short description of assay [3]: qHTS assay for identifying genotoxic compounds that show differential cytotoxicity against isogenic chicken DT40 cell lines with known DNA damage response pathways - Rad54/Ku70 mutant cell line (AID 743015). Further: nearly all actives have a fitted effect of over 60% in size. Further: potency means the concentration at half of the fitted maximal effect.
The nature of assay [4]: qHTS assay to identify small molecule antagonists of the androgen receptor (AR) signaling pathway - cell viability counter screen (AID 743033; further: nearly all actives have a fitted effect of over 45% in size; further: potency means the concentration at half of the fitted maximal effect).
Assay [5] in a line: qHTS assay to identify small molecule antagonists of the thyroid receptor (TR) signaling pathway - cell viability counter screen (AID 743064). Further: nearly all actives have a fitted effect of over 50% in size. Further: potency means the concentration at half of the fitted maximal effect. The gist of the method: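 GH3.TRE-Luc rat pituitary cells dosed after 4 hr plating, co-stimulated with T3 at 1 nM final, incubated 23.5 h at 37 C. Viability measured in the same wells by CellTiter-Fluor fluorescence after 30 min further at 37 C.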

Assay [6] in a line: qHTS assay to identify small molecule antagonists of the thyroid receptor (TR) signaling pathway (AID 743065). Further: potency means the concentration at half of the fitted maximal effect; nearly all actives have a fitted effect of over 55% in size. The gist of the method:
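Antagonism measured as loss of luciferase signal in GH3 cells stably carrying a TRE-luciferase reporter, co-treated with compound and T3 (1 nM final) for 23.5 h at 37 C. Viability was read in the same well by CellTiter-Fluor.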

For assay [7], the target named is Estrogen receptor (Homo sapiens) (UniProt P03372). Put plainly: qHTS assay to identify small molecule agonists of the estrogen receptor alpha (ER-alpha) signaling pathway (AID 743075; calls by dose curve;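 further: HEK293 GripTite cells with ER-alpha and UAS-driven beta-lactamase reporter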; further: potency means the concentration at half of the fitted maximal effect).
Estrogen receptor (Homo sapiens), sequence (P03372 whole entry, looked up): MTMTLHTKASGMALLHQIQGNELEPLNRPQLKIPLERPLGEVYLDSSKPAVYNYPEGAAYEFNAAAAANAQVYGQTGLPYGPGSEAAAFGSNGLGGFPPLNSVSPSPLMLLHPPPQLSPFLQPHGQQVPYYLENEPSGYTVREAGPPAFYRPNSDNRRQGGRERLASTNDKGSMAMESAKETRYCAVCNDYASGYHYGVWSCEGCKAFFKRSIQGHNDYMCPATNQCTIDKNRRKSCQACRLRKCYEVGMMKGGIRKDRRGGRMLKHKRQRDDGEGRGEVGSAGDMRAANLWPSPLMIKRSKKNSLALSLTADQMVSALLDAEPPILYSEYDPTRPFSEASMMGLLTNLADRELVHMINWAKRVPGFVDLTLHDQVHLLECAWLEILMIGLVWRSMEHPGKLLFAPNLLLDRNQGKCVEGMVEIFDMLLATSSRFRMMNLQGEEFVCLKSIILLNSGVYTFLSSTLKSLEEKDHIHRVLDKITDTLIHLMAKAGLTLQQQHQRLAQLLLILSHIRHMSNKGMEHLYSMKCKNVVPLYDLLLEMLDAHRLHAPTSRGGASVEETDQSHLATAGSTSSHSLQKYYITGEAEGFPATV
The nature of assay [8]: qHTS assay to identify small molecule antagonists of the estrogen receptor alpha (ER-alpha) signaling pathway using the BG1 cell line (AID 743080; calls by dose curve;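 further: BG1 cells stimulated with 17beta-estradiol alongside compound; nearly all actives have a fitted effect of over 25% in size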; further: potency means the concentration at half of the fitted maximal effect). The gist of the method: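 Endogenous full-length ER-alpha in BG1-Luc-4E2 cells drives a stably integrated 4×ERE luciferase gene; compounds were tested against 17beta-estradiol over 21.5 h, with luminescence and multiplexed viability fluorescence recorded.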

In assay [9] the target is Aromatase (Homo sapiens) (UniProt P11511). Briefly: qHTS assay to identify aromatase inhibitors (AID 743083). Further: nearly all actives have a fitted effect of over 55% in size. Further: potency means the concentration at half of the fitted maximal effect.
Aromatase (Homo sapiens), sequence (P11511 whole entry, looked up): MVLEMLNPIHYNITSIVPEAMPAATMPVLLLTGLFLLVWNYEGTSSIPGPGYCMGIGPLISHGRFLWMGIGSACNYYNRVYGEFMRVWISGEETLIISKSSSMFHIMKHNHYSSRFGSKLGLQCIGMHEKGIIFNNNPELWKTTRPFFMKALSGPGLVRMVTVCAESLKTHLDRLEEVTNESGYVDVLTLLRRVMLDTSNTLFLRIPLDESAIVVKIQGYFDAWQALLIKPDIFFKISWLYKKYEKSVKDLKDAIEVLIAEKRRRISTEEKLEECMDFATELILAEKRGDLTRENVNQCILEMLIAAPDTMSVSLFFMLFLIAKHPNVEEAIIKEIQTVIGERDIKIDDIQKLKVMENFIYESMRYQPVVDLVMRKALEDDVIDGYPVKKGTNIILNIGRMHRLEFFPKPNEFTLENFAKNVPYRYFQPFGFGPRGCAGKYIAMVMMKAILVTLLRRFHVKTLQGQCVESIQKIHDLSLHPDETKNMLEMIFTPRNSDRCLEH
The subject of assay [10] is thyroid hormone receptor (rat, GH3 cells). Briefly: qHTS assay to identify small molecule agonists of the thyroid receptor (TR) signaling pathway (AID 743066; calls by dose curve).
The target in assay [11] is Androgen receptor (Homo sapiens) (UniProt P10275). Put plainly: qHTS assay to identify small molecule agonists of the androgen receptor (AR) signaling pathway using the MDA cell line (AID 743040; further: nearly all actives have a fitted effect of over 20% in size). The method, boiled down: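 Cells plated, 5 h at 37C/0% CO2; compound or DMSO pinned; 16 h at 37C; ONE-Glo added; luminescence measured after 30 min at room temperature. Reporter line: MDA-kb2 with MMTV-luciferase responsive to AR and GR.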
Androgen receptor (Homo sapiens), sequence (P10275 whole entry, looked up): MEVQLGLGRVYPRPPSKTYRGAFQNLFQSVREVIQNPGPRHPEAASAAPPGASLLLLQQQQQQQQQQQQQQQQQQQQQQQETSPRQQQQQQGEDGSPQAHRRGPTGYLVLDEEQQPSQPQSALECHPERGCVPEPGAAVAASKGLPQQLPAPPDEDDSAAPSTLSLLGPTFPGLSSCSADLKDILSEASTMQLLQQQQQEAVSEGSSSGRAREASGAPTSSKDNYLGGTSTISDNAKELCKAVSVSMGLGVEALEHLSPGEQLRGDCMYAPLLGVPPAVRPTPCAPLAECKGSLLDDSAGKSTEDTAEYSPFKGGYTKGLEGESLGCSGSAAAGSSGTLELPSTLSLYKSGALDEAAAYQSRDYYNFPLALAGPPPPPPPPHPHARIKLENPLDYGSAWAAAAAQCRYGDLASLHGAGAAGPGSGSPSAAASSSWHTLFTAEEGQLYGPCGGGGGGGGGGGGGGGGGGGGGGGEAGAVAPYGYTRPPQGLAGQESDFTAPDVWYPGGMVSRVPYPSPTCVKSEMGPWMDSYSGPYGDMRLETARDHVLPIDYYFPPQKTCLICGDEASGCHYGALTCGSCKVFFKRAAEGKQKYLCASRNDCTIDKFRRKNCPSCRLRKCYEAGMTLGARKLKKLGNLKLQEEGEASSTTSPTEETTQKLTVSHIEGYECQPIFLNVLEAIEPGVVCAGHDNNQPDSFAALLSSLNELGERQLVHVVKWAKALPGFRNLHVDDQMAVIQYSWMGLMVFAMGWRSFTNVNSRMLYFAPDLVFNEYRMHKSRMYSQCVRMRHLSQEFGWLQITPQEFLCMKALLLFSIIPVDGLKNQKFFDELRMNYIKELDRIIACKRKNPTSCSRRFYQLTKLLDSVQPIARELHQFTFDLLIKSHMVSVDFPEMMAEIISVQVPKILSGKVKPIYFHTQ

Assay [12] is described as follows: qHTS assay to identify small molecule antagonists of the androgen receptor (AR) signaling pathway using the MDA cell line - cell viability counter screen (AID 743041; further: nearly all actives have a fitted effect of over 45% in size; further: potency means the concentration at half of the fitted maximal effect). The method, boiled down: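 Cells were plated at 3,000 per well and left 5 h. Compounds in DMSO were then pinned in, followed by R1881. After 16 h at 37C, CellTiter-Fluor fluorescence gave viability.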

A short description of assay [13]: qHTS assay to identify small molecule antagonists of the estrogen receptor alpha (ER-alpha) signaling pathway - cell viability counter screen (AID 743074; calls by dose curve;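 further: HEK293 cells carrying ER-alpha-UAS-bla reporter stimulated with 17beta-estradiol; nearly all actives have a fitted effect of over 45% in size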; further: potency means the concentration at half of the fitted maximal effect).
Assay [14] in a line: qHTS assay to identify small molecule antagonists of the estrogen receptor alpha (ER-alpha) signaling pathway using the BG1 cell line - cell viability counter screen (AID 743081).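 Further: compound given together with 17beta-estradiol as the ER stimulus; nearly all actives have a fitted effect of over 45% in size.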 Further: potency means the concentration at half of the fitted maximal effect.
Assay [15] has as its target Estrogen receptor (Homo sapiens) (UniProt P03372). Put plainly: qHTS assay to identify small molecule antagonists of the estrogen receptor alpha (ER-alpha) signaling pathway (AID 743069; active means well fitted curve in the direction sought with a large enough effect in the signal ratio in the repeat runs, not every such curve was filed as active; inconclusive means weak or mixed curves, or effect the other way; inactive means no such curve, though single readings can be large or run the other way; the % refers to the signal ratio; further: potency means the concentration at half of the fitted maximal effect). The gist of the method: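 ER-alpha-UAS-bla GripTite HEK293 line; 2% charcoal-stripped FBS overnight; plated, 4 hr 37C/5% CO2; cpd in DMSO + 17beta-estradiol, 18 hr 37C; LiveBLAzer B/G FRET substrate 2 hr RT; fluorescence intensity.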

The target is the same in assay [16]. Put plainly: qHTS assay to identify small molecule agonists of the estrogen receptor alpha (ER-alpha) signaling pathway using the BG1 cell line (AID 743079). Further: nearly all actives have a fitted effect of over 20% in size. Further: potency means the concentration at half of the fitted maximal effect.

Structures are written as SMILES. Several values for one entry are separate records, joined by “and”; a condition that tells them apart may be missing. Equal entries are not always repeated. Some compounds were tested as several samples or in several runs, with calls that do not always agree. Activity calls are given as the source filed them. Unless noted, the call rests on the fitted dose curve; in most records, active means well fitted curve in the direction sought with a large enough effect in the repeat runs; inconclusive means weak or mixed curves; inactive means no such curve, though single readings can be large; an effect the other way counts as inactive or inconclusive.

Consider `CC(C)C1CCC(Cc2ccc(Cl)cc2)C1(O)Cn1cncn1` (stereo not drawn), for which the Potency in assay [1] is 19.1 µM (active); in [2], 13.5 µM (active); in [3], 8.55 µM (active); in [4] it was 38.5 µM (active); in [5] it was 60.5 µM (active); in assay [6], 34 µM (active). Further, the Potency was 67.9 µM (active) in assay [8] and 2.41 µM (active) in assay [9]. Further, the Potency entry in [7] was “inactive”.
For `Oc1ccc(C2(c3ccc(O)cc3)c3ccccc3-c3ccccc32)cc1`, the Potency was 68.6 µM (active) in [1]; 43.3 µM (active) in assay [2]; 54.5 µM (active) in assay [3]; 54.9 µM (active) in [4]; 27.3 µM (active) in [5]; 15.4 µM (active) in assay [6]. In addition, the result in [10] was inactive.
Regarding `CCOP(=O)(NC(C)C)Oc1ccc(SC)c(C)c1` (stereo not drawn), the Potency was 7.7 µM (active) in [1], 18.8 µM (active) in [2], 40.1 µM (active) in [3] and 61.1 µM (active) in assay [5]. Moreover, the Potency result in assay [11] and in [12] was “inactive” in each case.
`[Hg+2].[I-].[I-]`: the Potency in assay [1] is 1.37 µM (active); in assay [2], 1.22 µM (active); in assay [3], 0.77 µM (active); in [4], 21.9 µM (active); in assay [5] it was 1.54 µM (active); in [6] it was 0.77 µM (active). Further, the Potency was 43.6 µM (active) in assay [13], 54.9 µM [inconclusive] (active) in assay [7], 68.6 µM (active) in assay [14] and 8.63 µM (active) in assay [9]. Also, the call in assay [10] was inactive.
On to `CSCCCN=C=S`, for which the values for the Potency in assay [1], in assay [2] and in assay [3] were 48.6 µM (active), 27.3 µM (active) and 43.3 µM (active), respectively. For the same molecule, the Potency result in assay [4], in assay [12], in assay [5], in assay [13] and in assay [14] was “inactive” throughout. For the same molecule, in assay [10], the molecule was classed as inactive.
Regarding `CC[C@H](C)[C@H]1O[C@]2(C=C[C@@H]1C)C[C@@H]1C[C@@H](C/C=C(\C)[C@@H](O[C@H]3C[C@H](OC)[C@@H](O[C@H]4C[C@H](OC)[C@@H](O)[C@H](C)O4)[C@H](C)O3)[C@@H](C)/C=C/C=C3\CO[C@@H]4[C@H](O)C(C)=C[C@@H](C(=O)O1)[C@]34O)O2`, the Potency in assay [1] was 18.8 µM (active) and 3.61 µM (active); in [2], 21.1 µM (active) and 10.2 µM (active); in assay [3] it was 26.6 µM (active) and 6.42 µM (active); in assay [5], 3.22 µM (active); in [6] it was 26.6 µM (active) and 3.22 µM (active); in assay [15], 4.59 µM [inconclusive] (active). In addition, the Potency entry in [13] was “inactive and 25.8 µM (active)”; in assay [9], “inactive and 14.4 µM (active)”. Also, the Potency result in [4], in assay [12], in assay [7], in assay [16], in assay [8] and in [14] was “inactive” in each case.
Consider `COC12CC[C@@]3(C[C@@H]1C(C)(O)C(C)(C)C)[C@H]1Cc4ccc(O)c5c4[C@@]3(CCN1CC1CC1)[C@H]2O5` (stereo partly drawn), for which the Potency in assay [1] is 54.1 µM (active); in assay [2] it was 60.7 µM (active); in assay [3], 48.2 µM (active); in assay [4], 54.6 µM (active); in assay [12], 60.7 µM (active); in [5], 21.5 µM (active). In addition, the Potency is 24.2 µM (active) in assay [6], 13.7 µM [inconclusive] (active) in assay [15] and 19.2 µM (active) in [9]. The Potency result in assay [7] and in [14] was “inactive” each time.
Regarding `Clc1ccc(COC(Cn2ccnc2)c2ccc(Cl)cc2Cl)cc1` (stereo not drawn), the Potency is 7.5 µM (active) and 20.2 µM (active) and 15.3 µM (active) in assay [1]; 16.8 µM (active) and 12.8 µM (active) and 9.65 µM (active) in assay [2]; 10.6 µM (active) and 16.1 µM (active) and 10.8 µM (active) in [3]; 40.7 µM (active) and 38.7 µM (active) in assay [4]; 13.3 µM (active) and 27.2 µM (active) in [5]; 45.7 µM (active) and 34.5 µM (active) in assay [13]. Also, the Potency in assay [8] was 23.7 µM (active) and 60.9 µM (active); in assay [9] it was 531 nM (active) and 255 nM (active) and 68.3 nM (active). In [10], the molecule was classed as inactive. The Potency entry in assay [14] was “inactive”.
As for `OC(c1ccc(Cl)cc1)(c1ccc(Cl)cc1)C(Cl)(Cl)Cl`, the Potency is 61.1 µM (active) in [1], 48.6 µM (active) in assay [2], 48.6 µM (active) in assay [3] and 61.1 µM (active) in assay [9]. Also, in assay [10], the outcome was inactive. The Potency entry in assay [13] and in assay [14] was “inactive” throughout.
Take `O=C(Nc1ccc2[nH]ccc2c1)c1cc2cc(F)ccc2n1Cc1cccc(F)c1`: the Potency in assay [1] is 19.3 µM (active); in [2], 27.3 µM (active); in assay [3], 17.2 µM (active); in assay [4], 49 µM (active); in assay [5], 10.9 µM (active); in [6] it was 13.7 µM (active). The Potency entry in assay [15], in assay [13] and in assay [14] was “inactive” in each case.
As to `O=C(O)C1C2CCC(O2)C1C(=O)O` (stereo not drawn), the Potency result in assay [1], in assay [2], in assay [3], in assay [4], in assay [12] and in assay [5] was “inactive” each time. The Potency entry in assay [13] and in assay [14] was “inactive” in each case. Further, the call in [10] was inactive.
Turning to `CCN(CC)C(=S)[S-].CCN(CC)C(=S)[S-].[Zn+2]`, the Potency in assay [1] was 1.21 µM (active); in assay [2] it was 1.08 µM (active); in [3], 1.08 µM (active); in assay [4], 0.344 µM (active); in assay [12], 0.96 µM (active); in assay [5] it was 5.4 µM (active). The Potency in assay [13] is 4.86 µM (active); in assay [7], 54.5 µM [inconclusive] (active); in assay [14], 42.9 µM (active); in assay [9] it was 0.096 µM (active).
With `ClC1=C(Cl)[C@]2(Cl)[C@@H]3[C@@H]4C[C@@H]([C@H]5O[C@@H]45)[C@@H]3[C@@]1(Cl)C2(Cl)Cl`, the Potency is 14.5 µM (active) in [2]; 25.8 µM (active) in assay [3]; 40.9 µM (active) in assay [5]; 30.6 µM (active) in assay [6]; 34.4 µM (active) in assay [9]. Further, the Potency result in assay [15] and in [14] was “inactive” each time.
As to `CCCCN(CCCC)C(=S)[S-].CCCCN(CCCC)C(=S)[S-].[Zn+2]`, the Potency result in assay [1], in [2], in assay [3], in assay [4], in assay [12] and in assay [9] was “inactive” throughout. The Potency in assay [5] is 18.8 µM (active) and 7.69 µM (active); in assay [6], 13.3 µM (active) and 9.68 µM (active); in assay [13], 19 µM (active) and 12.3 µM (active); in assay [7], 30.1 µM [inconclusive] (active); in [14] it was 21.1 µM (active) and 38.5 µM (active).
`Oc1ccc(C2(c3ccc(O)cc3)CCCCC2)cc1`: the Potency in assay [2] is 65 µM (active); in assay [3], 57.9 µM (active); in [5], 57.9 µM (active); in assay [6], 36.5 µM (active); in assay [15], 0.52 µM [inconclusive] (active); in [7], 52.1 µM [inconclusive] (active). Moreover, the Potency in assay [16] is 0.818 µM (active); in [9] it was 51.6 µM (active). In addition, the outcome in assay [10] was inactive. Moreover, the Potency entry in [14] is “inactive”.
Consider `CS(=O)(=O)c1ccc(C(=O)C2C(=O)CCCC2=O)c([N+](=O)[O-])c1`, for which the Potency in assay [2] was 44 µM (active); in assay [3], 45.6 µM (active); in assay [5], 55.4 µM (active); in assay [6] it was 69.8 µM (active). The Potency result in [4], in assay [12], in assay [15], in [7], in assay [16] and in assay [8] was “inactive” in each case. The Potency entry in [14] and in [9] was “inactive” in each case. For the same molecule, the call in assay [10] was inactive.
